In PubChem BioAssay:
Where “and” joins values, the source holds several entries; their conditions need not be identical. Equal entries are not always repeated. Calls of active or inactive are those of the source.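 The calls were made as follows, unless noted: active = compounds that lower viability of the colon cancer cells in the luminescence readout, with no numeric limit stated; inactive = the rest.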

Assays:
[1] = P. berghei load reduction in hepatocytes – cell-based, HepG2, luciferase luminescence, HepG2 viability, primary screen (AID 624349; in the data active = parasite load remaining mostly below about 12%, no sharp cut-off; inactive = mostly above about 10%;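 also: 100% = mean of DMSO negative control wells on the same plate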); conditions: P. berghei liver stage in HepG2, luciferase luminescence, concentration not given here; parasite load remaining: stronger effect = lower value; viability: measured here: HepG2 viability without parasites
[2] = Wnt pathway potentiators raising nuclear beta-catenin – imaging, WNT3A-conditioned medium, mouse C2C12, NPC library, primary screen (AID 1117326; in the data active = nuclear beta-catenin stimulation mostly above about 4.2%, no sharp cut-off; inactive = mostly below about 10%); conditions: stronger effect = higher value
[3] = stimulators of insulin release from INS-1E, primary screen, cell-based, 5 mM glucose, NPC library (AID 1117329;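 active = compound raises insulin release from rat beta cells at 5 mM glucose, no numeric limit stated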); conditions: rat INS-1E insulin secretion, at 10 µM, stronger effect = higher value
[4] = growth inhibition of GSK3B-pretreated HCT116 cells – cell-based, CellTiter-Glo, 0.2 to 20 µM (AID 1117336;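 active = compounds lowering colon cancer cell viability after pretreatment blocking the GSK3B kinase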); conditions: HCT116 viability after GSK3B inhibitor, at 20 µM, stronger effect = higher value
[5] = inhibition of endothelial tube formation, primary screen, imaging, VEGF stimulated, CD31 staining, tube area, NPC library (AID 1117340;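 active = compound that reduces growth-factor-driven endothelial tube area in a mixed cell culture, no cutoff stated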); conditions: VEGF-stimulated ADSC/ECFC co-culture, at 10 µM, stronger effect = higher value
[6] = GLP1 release stimulators, primary, NCI-H716, NPC library (AID 1117341;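 active = compound raises GLP1 secretion from the human gut endocrine cells, with no numeric limit stated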); conditions: NCI-H716 cells, at 10 µM, stronger effect = higher value
[7] = HCT116 colon cancer cell growth inhibition, primary screen, CellTiter-Glo luminescence, NPC library (AID 1117342;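 active = compounds that lower survival of HCT116 colon cancer cells in the luminescence readout, no numeric limit stated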); conditions: at 20 µM (top of the series)
[8] = reduced SW480 viability measured with CellTiter-Glo, NPC library, primary (AID 1117343); conditions: CellTiter-Glo luminescence; at 20 µM (top of the series) unless noted
[9] = NPC library primary testing for decreased DLD-1 cell viability via CellTiter-Glo (AID 1117346;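 active = compounds that lower survival of DLD-1 colon cancer cells in the luminescence readout, no cutoff given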); conditions: DLD-1 viability, CellTiter-Glo luminescence; at 20 µM (top of the series)
[10] = EMT-state selective cytotoxicity in co-culture – imaging, PC-3E GFP, TEM4-18 mCherry, primary screen (AID 1345086;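 active = compounds killing one labelled cell type while sparing the other, by normalised counts and ratio limits, not self-fluorescent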;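 as to all read-outs here: cells exposed to compound for 72 h before imaging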;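 as to red/green cell ratio (normalised): normalised mesenchymal count divided by normalised epithelial count so high means epithelial killing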); conditions: PC-3E GFP / TEM4-18 mCherry co-culture, imaging cell counts, at 1 µM; for red/green cell ratio (normalised): actives lie on both sides, counts scaled to control wells, 1 = unselective
[11] = viability loss with induced miR-34 in A549 – imaging, A549 dox-inducible miR-34, nuclei and caspase counts, primary screen (AID 1347080;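 active = compounds whose cell count with miR-34 switched on is under 0.7 times the count with it off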); conditions: A549 miR-34 inducible, Hoechst nuclei count, 48 h
[12] = biological target: NAD(+) hydrolase SARM1 (Homo sapiens) (UniProt Q6SZW1); experiment: blocking NAD cleavage by SARM1 SAM-TIR – cell lysate, NAD-Glo luminescence (AID 1508614;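 active = compound whose remaining NAD level is above about 45 nM, limit read from the data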;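 also: higher remaining NAD means stronger inhibition of SARM1 NADase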); conditions: SAM-TIR HEK293T lysate NADase, at 1 µM, stronger effect = higher value
[13] = measured here: epithelial PC-3E GFP cell survival
[14] = measured here: mesenchymal TEM4-18 mCherry cell survival
[15] = stronger effect = lower value, cell number ratio, induced over uninduced
[16] = measured here: relative caspase fold change +Dox/-Dox
[17] = measured here: total cells with miR-34 induction, stronger effect = lower value
[18] = measured here: total cells without miR-34 induction

Chain of NAD(+) hydrolase SARM1 (Homo sapiens) (Q6SZW1 whole entry, looked up): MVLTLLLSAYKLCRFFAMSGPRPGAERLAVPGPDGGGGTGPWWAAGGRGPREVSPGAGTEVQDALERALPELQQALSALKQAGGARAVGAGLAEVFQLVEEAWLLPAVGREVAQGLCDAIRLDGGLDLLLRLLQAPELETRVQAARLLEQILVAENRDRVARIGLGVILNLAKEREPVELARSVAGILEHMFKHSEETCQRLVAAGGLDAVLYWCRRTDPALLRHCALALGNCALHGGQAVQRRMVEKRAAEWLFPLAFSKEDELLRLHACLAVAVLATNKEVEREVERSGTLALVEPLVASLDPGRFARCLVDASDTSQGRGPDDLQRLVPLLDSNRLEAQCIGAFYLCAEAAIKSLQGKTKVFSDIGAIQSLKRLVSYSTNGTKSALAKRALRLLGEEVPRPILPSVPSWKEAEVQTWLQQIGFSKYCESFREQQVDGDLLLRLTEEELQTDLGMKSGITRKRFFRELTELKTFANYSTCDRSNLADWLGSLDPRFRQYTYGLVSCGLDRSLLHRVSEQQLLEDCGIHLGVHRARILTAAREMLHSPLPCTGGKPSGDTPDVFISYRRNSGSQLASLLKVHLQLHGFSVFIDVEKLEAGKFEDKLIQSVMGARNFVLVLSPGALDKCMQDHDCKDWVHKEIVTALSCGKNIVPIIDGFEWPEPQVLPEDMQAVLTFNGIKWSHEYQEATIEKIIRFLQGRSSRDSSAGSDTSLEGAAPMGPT

| SMILES | parasite load remaining [1] | viability [1] | nuclear beta-catenin stimulation ([2]; at 10 µM) | nuclear beta-catenin stimulation ([2]; stimulation, at 2 µM) [%] | insulin secretion stimulation [3] | viability decrease [4] | tube area decrease [5] | GLP1 secretion stimulation [6] | inhibition of viability [7] | viability decrease (inhibition) [8] | viability decrease (inhibition) [9] | red/green cell ratio (normalised) [10] | normalised cell number [10, 13] | normalised cell number [10, 14] | fold change [11, 15] | fold change [11, 16] | cell count [11, 17] | cell count [11, 18] | remaining NAD [12] |
| --- | --- | --- | --- | --- | --- | --- | --- | --- | --- | --- | --- | --- | --- | --- | --- | --- | --- | --- | --- |
| CCN(CC)CCOc1ccc2c(c1)C(=O)c1cc(OCCN(CC)CC)ccc1-2 | 151% (inactive) and 24.6% (inactive) | 84.5% and 89% | 8.6% (inactive) | 0.3 | 3.7% (inactive) | -16.4% (inactive) | 13% (inactive) | 3.6% (inactive) | 52.8% (active) | 95.3% (active) | 38.8% (inactive) | 1.18 (inactive) | 0.79 | 0.93 | 0.841 (inactive) | 3.57 | 9990 | 11900 | 10 nM (inactive) |
| CC[C@@H](CO)NCCN[C@@H](CC)CO | 80.8% (inactive) and 73.3% (inactive) | 73% and 99% | 0.5% (inactive) | 4.7 | 2.6% (inactive) | -8% (inactive) | 14.4% (inactive) | -1.2% (inactive) | -4.17% (inactive) | 11.7% (inactive) | -13% (inactive) | 0.98 (inactive) | 0.99 | 0.97 | 0.901 (inactive) | 1.1 | 11300 | 12600 | 10 nM (inactive) |
| CC1=C(C/C=C(\C)CCC[C@H](C)CCC[C@H](C)CCCC(C)C)C(=O)c2ccccc2C1=O | 21.8% (inactive) | 93.1% | 0.3% (inactive) | -0.8 | -2.6% (inactive) | -3.55% (inactive) | 23.9% (inactive) | 2.3% (inactive) | -10.9% (inactive) | -45.3% (inactive) | -6.65% (inactive) | 1.1 (inactive) | 0.92 | 1.01 | 0.94 (inactive) | 3.52 | 11600 | 12300 | 10 nM (inactive) |
| COc1cc(C(=O)NCCCCCC(=O)O)cc(OC)c1OC | 48.5% (inactive) | 104% | -0.1% (inactive) | -2.6 | 0.5% (inactive) | 5.7% (inactive) | 12.7% (inactive) | -0.6% (inactive) | 6.2% (inactive) | -6.6% (inactive) | -0.7% (inactive) | 0.91 (inactive) | 0.95 | 0.86 | 0.815 (inactive) | 7.04 | 11100 | 13600 | 10 nM (inactive) |
| CC(=O)NC(Cc1ccccc1)C(=O)O (stereo not given) | – | – | 1% (inactive) | -0.2 | -2.3% (inactive) | -0.2% (inactive) | -0.2% (inactive) | 2.6% (inactive) | 3.2% (inactive) | 23.3% (inactive) | 8.55% (inactive) | 0.91 (inactive) | 1.11 | 1.01 | – | – | – | – | 10 nM (inactive) |
| COc1ccc(Cc2cnc(N)nc2N)cc1OC | – | – | -0.5% (inactive) | -0.6 | 0.9% (inactive) | -3.05% (inactive) | -28.9% (inactive) | 2.9% (inactive) | -12.4% (inactive) | 6.9% (inactive) | -5.4% (inactive) | 1.2 (inactive) | 1.03 | 1.23 | 1.04 (inactive) | 0.896 | 9080 | 8710 | 10 nM (inactive) |
| CC(O)Cn1cnc2c1c(=O)n(C)c(=O)n2C (stereo not given) | 123% (inactive) | 89% | 3.9% (inactive) | 0.4 | -0.4% (inactive) | 24.9% (inactive) | 7.5% (inactive) | 1.8% (inactive) | 8.77% (inactive) | 26.1% (inactive) | 6.9% (inactive) | 0.96 (inactive) | 1.09 | 1.04 | 0.894 (inactive) | 1.1 | 7540 | 8430 | 10 nM (inactive) |
| O=C(Nc1ccc(C(=O)O)c(O)c1)c1ccccc1 | 47.9% (inactive) | 101% | 0.3% (inactive) | 0.4 | -1.2% (inactive) | 1.7% (inactive) | 7.2% (inactive) | -0.4% (inactive) | -1.1% (inactive) | 74.5% (active) | 0.8% (inactive) | 1.04 (inactive) | 0.89 | 0.92 | 0.856 (inactive) | 5.2 | 11700 | 13700 | 10 nM (inactive) |
| OCCc1ccccc1 | 52.9% (inactive) | 121% | 4.3% (inactive) | -0.1 | -0.8% (inactive) | -30.2% (inactive) | -4.7% (inactive) | -0.7% (inactive) | -7.95% (inactive) | 11.9% (inactive) | -12.4% (inactive) | 0.97 (inactive) | 1.02 | 1 | 0.881 (inactive) | 7.55 | 11500 | 13000 | 10 nM (inactive) |
| NC(=O)C1(N2CCCCC2)CCN(CCCC(=O)c2ccc(F)cc2)CC1 | – | – | -0.9% (inactive) | -2 | -0.5% (inactive) | -17.7% (inactive) | 11.1% (inactive) | 2.8% (inactive) | 15.3% (inactive) | 12.8% (inactive) | -5.9% (inactive) | 0.88 (inactive) | 1.16 | 1.02 | 0.938 (inactive) | 0.733 | 8980 | 9580 | 10 nM (inactive) |
